Measured values: PubChem BioAssay (NCI)
Compounds without any hit were thinned out: in the full panel of roughly 83,000, 20% have a hit.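 Method: cells in 96-well plates; compound added at one concentration; 48 h incubation; percent growth measured; values under 10 scored active.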 Values without a mark were called inactive. Activity calls are given as the source filed them.

Tests used:
Assay in all cases: NCI-60 one-dose screen, 48 h (100 = growth as untreated, 0 = no growth, -100 = all killed)
Conditions in all cases: 10 µM unless noted
T-47D breast = tested on: T-47D breast
BT-549 breast = tested on: BT-549 breast
MDA-MB-435 melanoma = tested on: MDA-MB-435 melanoma
SW-620 colon = tested on: SW-620 colon
MCF7 breast = tested on: MCF7 breast
HCT-116 colon = tested on: HCT-116 colon
HCC-2998 colon = tested on: HCC-2998 colon
KM12 colon = tested on: KM12 colon

| SMILES | growth (T-47D breast) | growth (BT-549 breast) | growth (MDA-MB-435 melanoma) | growth (SW-620 colon) | growth (MCF7 breast) | growth (HCT-116 colon) | growth (HCC-2998 colon) | growth (KM12 colon) |
| --- | --- | --- | --- | --- | --- | --- | --- | --- |
| CN(C)c1ccc(-c2c(C#N)c(N)nn2C(=O)c2ccc(NC(=O)c3ccccn3)cc2)cc1 | 101% | 97.8% | 98.2% | 92.8% | 92.5% | 90.8% | 95.2% | 88% |
| CCN(CC)S(=O)(=O)c1ccc(S(=O)(=O)N2CCC[C@@H](C(=O)N3CCN(c4nc(C(C)C)no4)CC3)C2)cc1 | 43.1% | 62.9% | 55.7% | 79.5% | 50.7% | 51.8% | 78.7% | 77.4% |
| Nc1nc2ccc(-c3nc4ccc5[nH]ncc5c4c4c3CCCC4)cc2s1 | 110% | 106% | 111% | 106% | 97.7% | 91.8% | 107% | 101% |
| COc1cccc(/C=C2\COc3ccc(O)c(O)c3C2=O)c1 | -0.573% (active) | 15.6% | -3.44% (active) | 1.94% (active) | 17.6% | -7.55% (active) | 19.8% | -13.7% (active) |
| O=C1C(=O)N(Cc2ccc(-c3ccccc3)cc2)c2ccc(OC(F)(F)F)cc21 | 49.7% | 0.708% (active) | 38% | 23.5% | 11.6% | 9.92% (active) | 36.6% | 12.5% |
| COc1ccc(-c2noc(C(=O)O)c2-c2cc(OC)c(OC)c(OC)c2)cc1 | 27.2% | 49.6% | -41.5% (active) | 22.4% | 18.9% | 19.4% | 58% | 27.9% |
| O=C1/C=C/[C@@H](O)[C@@H]2C[C@@H](O)C[C@H]2/C=C/CCC[C@H](CCc2ccccc2)O1 | 15.1% | 9.81% (active) | 5.95% (active) | -9.76% (active) | -3.62% (active) | -73.6% (active) | 15.9% | -50.5% (active) |
| C#CCNC(=O)[C@H](CC)[C@H]1CC[C@H](C)[C@H]([C@@H](C)[C@H](O)[C@H](C)C(=O)[C@H](CC)C2O[C@]3(C=CC(=O)[C@]4(CC[C@@](C)([C@H]5CC[C@](O)(CC)[C@H](C)O5)O4)O3)[C@H](C)C[C@@H]2C)O1 (stereo partly drawn) | 41.9% | 40.9% | -65.3% (active) | 30.8% | 24% | 25.9% | 85.4% | 23.8% |
| Nc1ncnc2c1C(c1ccccc1)c1ccc3ccccc3c1O2 (stereo not drawn) | 55.7% | 73.3% | 79.3% | 94.9% | 67.4% | 85.3% | 102% | 88.3% |
| c1csc(-c2ccc(CNc3c4ccccc4nc4ccccc34)cc2)c1 | 71.9% | 33.7% | -83.4% (active) | -72.2% (active) | -63% (active) | -82.6% (active) | -87.2% (active) | 26.3% |
| COc1ccccc1N1CCCCC1 | 99.1% | 96% | 112% | 99.9% | 96.3% | 102% | 110% | 107% |
| O=C(NNC(=O)c1ccc(NC(=O)c2ccccn2)cc1)Nc1ccc([N+](=O)[O-])cc1 | 99.2% | 94.6% | 106% | 104% | 95.7% | 101% | 109% | 108% |
| O=S(=O)(c1ccccc1)n1cc2c(c1)-c1nc(Nc3ncccn3)sc1CC2 | 53% | 63.8% | 61.5% | 65.1% | 49.5% | 23.1% | 85% | 82.8% |
| O=C(CSc1nnc(-c2cnccn2)n1-c1ccccc1)c1ccc(Cl)cc1 | 85.9% | 91.6% | 106% | 106% | 94.1% | 95.4% | 108% | 94.8% |
| CC(=O)O[C@@H]1C[C@]2(C(C)C)O[C@@]1(C)[C@@H]1CCC(C)=C1[C@@H]2OC(=O)/C=C/c1ccccc1 | 76.8% | 105% | 91.9% | 90.6% | 83.9% | 88.5% | 103% | 92.8% |
| CCC(=C(c1ccc(OCCN2CCCCC2)cc1)c1ccc(OCCN2CCCCC2)cc1)c1ccc(Cl)cc1 | -68.3% (active) | -91.7% (active) | -96.2% (active) | -84.1% (active) | -79.9% (active) | -91.1% (active) | -87% (active) | -84% (active) |

| SMILES | growth (T-47D breast) | growth (BT-549 breast) | growth (MDA-MB-435 melanoma) | growth (SW-620 colon) | growth (MCF7 breast) | growth (HCT-116 colon) | growth (HCC-2998 colon) | growth (KM12 colon) |
| --- | --- | --- | --- | --- | --- | --- | --- | --- |
| N#CSc1c[nH]c2cccc(/C=C/C(=O)/C=C(/C=C/c3cccc4[nH]cc(SC#N)c34)OB(F)F)c12 | 9.55% (active) | -25.3% (active) | -74.7% (active) | -35% (active) | -22.6% (active) | -88.5% (active) | -32.7% (active) | 11.7% |
| COc1ccc(Cc2cnc(NC(=O)c3cc(C)oc3C)s2)cc1 | 31.8% | 50.7% | 0.623% (active) | 27.9% | 21.6% | 25.1% | 60.9% | 25.4% |
| COc1cc(/C=C2/C=C(c3ccccc3)N(CCc3ccc(S(N)(=O)=O)cc3)C2=O)cc(OC)c1OC | 83.5% | 94.4% | 106% | 102% | 87.8% | 84.7% | 105% | 105% |
| NC(=O)CSc1oc(-c2ccccc2)nc1S(=O)(=O)c1ccc(Br)cc1 | 57.8% | 62.1% | 81% | 94.4% | 75% | 50.6% | 93.3% | 89% |
| O=C(Nc1ccc(Oc2cccc(Cl)c2)c(Cl)c1)c1cccnc1 | 35.6% | 53.3% | -44.3% (active) | 25.4% | 21.6% | 29.9% | 58% | 28.1% |
| COc1cccc(CNc2ccc3ncnc(Nc4ccc(F)c(Cl)c4)c3c2)c1 | 51.3% | 86.8% | 78.3% | 76.6% | 65.2% | 64.9% | 86.4% | 76.6% |
| O=S(=O)(NCCCNc1nccc(-c2c(-c3ccc(F)c(O)c3)nc3occn23)n1)c1ccc(Cl)cc1 | 69.1% | 79.4% | 27.6% | 97.8% | 55.9% | 32.8% | 85.7% | 70.2% |
| N#Cc1c(-c2ccc(Cl)cc2)c(C#N)c2c(C#N)c(N)nn2c1N | 57% | 75.5% | 95.4% | 94.7% | 81.3% | 96.1% | 102% | 92.9% |
| Oc1c(I)cc(I)cc1CNCc1ccccn1 | 14.8% | 36.7% | 46.8% | 33.2% | 28.7% | 26.4% | 49.3% | 41.1% |
| NC(=O)c1cccc(-n2ccc3cc(NC(=O)c4ccc(N5CCOCC5)c(C(F)(F)F)c4)ccc32)n1 | 3.32% (active) | 45.3% | 71.3% | 68.2% | 57.1% | 44.5% | 79.8% | 33.3% |
| C=CCN=c1sc2c(n1NC(=O)c1cc3ccc1CCc1ccc(cc1)CC3)C(=O)c1ccccc1C2=O | -3.21% (active) | -99.1% (active) | -93.5% (active) | -59.7% (active) | -62.8% (active) | -32.4% (active) | -33.5% (active) | 6.04% (active) |
| O=C1Nc2ccccc2/C1=C/c1cccn1CCCCn1c2ccccc2c(=O)c2ccccc21 | 5.03% (active) | 74.5% | 92.7% | 98.8% | 3.81% (active) | 74.2% | 40.5% | 13% |
| Cc1ccccc1/C=C/C(=O)c1cccc(OCCCCOc2cccc(C(=O)/C=C/c3ccccc3C)c2)c1 | 91.4% | 111% | 95% | 94.6% | 41.5% | 41.6% | 93.4% | 96.7% |
| CCc1ncnc2c1ccn2C(C)c1ccc(OC)c(F)c1 (stereo not drawn) | 36.1% | 52.4% | 6.71% (active) | 27.7% | 33.4% | 18.8% | 56.6% | 27.8% |
| N#Cc1c(-c2ccccc2)cc(-c2ccc(Nc3nc(Nc4ccc(Cl)cc4)nc(Nc4ccc(Cl)cc4)n3)cc2)nc1N | -39.5% (active) | -68.1% (active) | -34.4% (active) | -39.2% (active) | 22% | 4.99% (active) | -14.3% (active) | 50.1% |
